PubChem BioAssay
Values joined by “and” are separate entries in the source; they are usually repeats but may differ in a detail not shown here. Equal entries are not always repeated. Active and inactive are the calls of the source. No rule for the calls is given here.

Legend:
[1] = test system: Aerobactin synthetase IucA (Klebsiella pneumoniae hvKP1); experiment: Biochemical IucA enzyme inhibition primary screen of the Spectrum library (AID 1346200); conditions: malachite green pyrophosphate, A620, at 8 µM, stronger effect = lower value;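 also: 100% = wells without compound and 0% = wells lacking enzyme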
[2] = test system: Aerobactin synthetase IucA (Klebsiella pneumoniae, hypervirulent); experiment: IucA enzyme inhibition, biochemical, LOPAC library, absorbance readout (AID 1346212); conditions: IucA enzyme assay, absorbance (OD) readout; stronger effect = lower value;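 tested at 8 µM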;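 also: 100% = no compound wells and 0% = no enzyme wells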

Compound	activity remaining [1]	remaining activity [2]
Cc1nc2ccccn2c(=O)c1CCN1CCC(C(=O)c2ccc(F)cc2)CC1	120% (inactive)	101% (inactive)
O=NN(CCCl)C(=O)NCCCl	123% (inactive)	115% (inactive)
CCOC(=O)C(C)(C)Oc1ccc(Cl)cc1	110% (inactive)	122% (inactive)
C[C@](N)(Cc1ccc(O)cc1)C(=O)O	120% (inactive)	110% (inactive)
CC1=C(/C=C/C(C)=C/C=C/C(C)=C\C(=O)O)C(C)(C)CCC1	116% (inactive)	85.8% (inactive)
CCCC(CCC)C(=O)O	108% (inactive)	110% (inactive)
C#CCN(C)Cc1ccccc1	122% (inactive)	80.8% (inactive)
CSc1ccc2c(c1)N(CCC1CCCCN1C)c1ccccc1S2 (stereo not given)	116% (inactive)	91.4% (inactive)
CCOC(=O)N1CCC(=C2c3ccc(Cl)cc3CCc3cccnc32)CC1	116% (inactive)	112% (inactive)
CC/C(=C(\c1ccccc1)c1ccc(OCCN(C)C)cc1)c1ccccc1	118% (inactive)	107% (inactive)
NS(=O)(=O)c1cc2c(cc1Cl)NCNS2(=O)=O	103% (inactive)	102% (inactive)
C=CCc1ccccc1OCC(O)CNC(C)C (stereo not given)	110% (inactive)	91.4% (inactive)
NC[C@H](O)c1ccc(O)c(O)c1	107% (inactive)	118% (inactive)
CCCCC[C@H](CC(=O)NO)C(=O)N[C@H](C(=O)N1CCC[C@H]1CO)C(C)C	109% (inactive)	111% (inactive)
NC(CO)C(=O)NNCc1ccc(O)c(O)c1O (stereo not given)	109% (inactive)	111% (inactive)
C[N+](C)(C)CCO	126% (inactive)	112% (inactive)
CC(CN(C)C)CN1c2ccccc2CCc2ccccc21 (stereo not given)	105% (inactive)	106% (inactive)
O=C(/C=C/c1ccc(O)cc1)c1ccc(O)cc1O	98.7% (inactive)	93.6% (inactive)
N[C@@H]1CONC1=O	102% (inactive)	112% (inactive)
O=C1CC2(CCCC2)CC(=O)N1CCCCN1CCN(c2ncccn2)CC1	118% (inactive)	111% (inactive)
CNCCCC12CCC(c3ccccc31)c1ccccc12	105% (inactive)	109% (inactive)
CCN(CC)C(=S)SSC(=S)N(CC)CC	90.4% (inactive)	89.3% (inactive)
O=C(O)c1cc(=O)c2ccccc2[nH]1	113% (inactive)	109% (inactive)
N=C(N)SCCN	98.6% (inactive)	109% (inactive)

Compound	activity remaining [1]	remaining activity [2]
O=C1NCC2(CCN(CCc3ccccc3)CC2)O1	111% (inactive)	97.8% (inactive)
CN1CCN(C2=Nc3ccccc3Oc3ccc(Cl)cc32)CC1	120% (inactive)	110% (inactive)
Nc1ccc(S(=O)(=O)Nc2ccnn2-c2ccccc2)cc1	117% (inactive)	99.3% (inactive)
CN(C)CCC(c1ccccc1)c1ccccn1 (stereo not given)	109% (inactive)	89.8% (inactive)
C=C[C@H]1CN2CC[C@H]1C[C@@H]2[C@@H](O)c1ccnc2ccc(OC)cc12	98.9% (inactive)	115% (inactive)
O=c1cc(-c2ccc(O)cc2)oc2cc(O)cc(O)c12	113% (inactive)	107% (inactive)
CC(=O)OC(C)C[N+](C)(C)C (stereo not given)	80.8% (inactive)	119% (inactive)
NCCCC(=O)O	119% (inactive)	123% (inactive)
CC1=C(/C=C/C(C)=C/C=C/C(C)=C/C(=O)O)C(C)(C)CCC1	109% (inactive)	92% (inactive)
O=C(O)c1cc(=O)c2ccc(Cl)cc2[nH]1	94.8% (inactive)	85.9% (inactive)
NC/C=C/C(=O)O	107% (inactive)	101% (inactive)
CNCCC(Oc1ccc(C(F)(F)F)cc1)c1ccccc1 (stereo not given)	96.1% (inactive)	96.6% (inactive)
c1ccc([C@H]2CN3CCSC3=N2)cc1	117% (inactive)	112% (inactive)
CN1Cc2c(N)cccc2C(c2ccccc2)C1 (stereo not given)	119% (inactive)	109% (inactive)
O=C1CCc2cc(OCCCCc3nnnn3C3CCCCC3)ccc2N1	117% (inactive)	113% (inactive)
COc1ccc(CN(CCN(C)C)c2ccccn2)cc1	118% (inactive)	112% (inactive)
CN(C)CCCN1c2ccccc2Sc2ccc(Cl)cc21	115% (inactive)	110% (inactive)
CN1C(C(=O)Nc2ccccn2)=C(O)c2ccccc2S1(=O)=O	115% (inactive)	109% (inactive)
CNCCC=C1c2ccccc2CCc2ccccc21	122% (inactive)	113% (inactive)
O=c1c(-c2ccc(O)cc2)coc2cc(O)cc(O)c12	109% (inactive)	121% (inactive)
O=C(O)c1cccnc1C(=O)O	89.1% (inactive)	116% (inactive)
CCN(CC)CCNC(=O)c1cc(S(C)(=O)=O)ccc1OC	120% (inactive)	104% (inactive)
O=C(c1ccccc1)c1ccc2n1CCC2C(=O)O (stereo not given)	128% (inactive)	120% (inactive)
CN1CCN(CC(=O)N2c3ccccc3C(=O)Nc3cccnc32)CC1	117% (inactive)	94.6% (inactive)

Compound	activity remaining [1]	remaining activity [2]
COc1ccc2[nH]cc(CCNC(C)=O)c2c1	111% (inactive)	118% (inactive)
NCCSSCCN	116% (inactive)	117% (inactive)
NC(=O)N1c2ccccc2C=Cc2ccccc21	114% (inactive)	102% (inactive)
O=C1OC(=O)C2C3CCC(O3)C12 (stereo not given)	117% (inactive)	106% (inactive)
CN(C)CCCN1c2ccccc2CCc2ccc(Cl)cc21	111% (inactive)	117% (inactive)
CN1CCC(=C2c3ccccc3CC(=O)c3sccc32)CC1	100% (inactive)	112% (inactive)
O=C(O)/C=C/c1ccc(O)c(O)c1	101% (inactive)	117% (inactive)
CCN(CC)CC(=O)Nc1c(C)cccc1C	101% (inactive)	109% (inactive)
O=C(O)c1ccccc1Nc1ccccc1	106% (inactive)	108% (inactive)
CN(C)CCOC(c1ccccc1)c1ccccc1	105% (inactive)	100% (inactive)
CC(C[N+](C)(C)C)OC(N)=O (stereo not given)	116% (inactive)	114% (inactive)
C[N+](C)(C)CCCCCC[N+](C)(C)C	122% (inactive)	99.1% (inactive) and 87% (inactive)
CSc1ccc2c(c1)C(N1CCN(C)CC1)Cc1ccccc1S2 (stereo not given)	103% (inactive)	114% (inactive)
CCCCNc1cc(C(=O)O)cc(S(N)(=O)=O)c1Oc1ccccc1	115% (inactive)	109% (inactive)
CC(CN1c2ccccc2Sc2ccccc21)N(C)C (stereo not given)	78.1% (inactive)	109% (inactive)
CC(C)OC(=O)C(C)(C)Oc1ccc(C(=O)c2ccc(Cl)cc2)cc1	94.1% (inactive)	108% (inactive)
O=c1c(-c2ccc(O)cc2)coc2cc(O)ccc12	118% (inactive)	99.6% (inactive)
CCCNC(=O)NS(=O)(=O)c1ccc(Cl)cc1	118% (inactive)	103% (inactive)
O=[N+]([O-])c1cccc2c(Br)[nH]nc12	118% (inactive)	110% (inactive)
CCn1cc(C(=O)O)c(=O)c2cc3c(cc21)OCO3	109% (inactive)	95.5% (inactive)
Cn1c(=O)c2[nH]cnc2n(C)c1=O	120% (inactive)	111% (inactive) and 102% (inactive)
O=C(O)c1cc2cc(Cc3cccnc3)ccc2o1	121% (inactive)	104% (inactive)
CN=C(N)NCCC[C@H](N)C(=O)O	116% (inactive)	111% (inactive)
CC1(C)NC(=O)N(c2ccc([N+](=O)[O-])c(C(F)(F)F)c2)C1=O	124% (inactive)	98.2% (inactive)

Compound	activity remaining [1]	remaining activity [2]
CN1C2CCC1CC(OC(c1ccccc1)c1ccccc1)C2 (stereo not given)	101% (inactive)	113% (inactive)
CNCCCN1c2ccccc2CCc2ccccc21	100% (inactive)	105% (inactive)
CN=C(NC#N)NCCSCc1nc[nH]c1C	98.9% (inactive)	116% (inactive)
NC(=O)c1cnccn1	102% (inactive)	80.6% (inactive)
CC(C)Cn1c(=O)n(C)c(=O)c2[nH]cnc21	108% (inactive) and 118% (inactive)	108% (inactive)
NCCCCCC(=O)O	113% (inactive)	113% (inactive)
c1ccc2c(CC3=NCCN3)cccc2c1	106% (inactive)	115% (inactive)
CC(C)(C(=O)O)c1ccc(C(O)CCCN2CCC(C(O)(c3ccccc3)c3ccccc3)CC2)cc1 (stereo not given)	113% (inactive)	107% (inactive)
OC(CCN1CCCCC1)(c1ccccc1)C1CCCCC1 (stereo not given)	97.3% (inactive)	104% (inactive)
COc1ccc(Cl)cc1C(=O)NCCc1ccc(S(=O)(=O)NC(=O)NC2CCCCC2)cc1	91.3% (inactive)	120% (inactive)
Cc1ccccc1C(OCCN(C)C)c1ccccc1 (stereo not given)	100% (inactive)	117% (inactive)
CCN(CC)CCCC(C)Nc1ccnc2cc(Cl)ccc12 (stereo not given)	93% (inactive)	122% (inactive)
CCN(CC)CCOCCOC(=O)C1(c2ccccc2)CCCC1	93.9% (inactive)	113% (inactive)
CCn1cc(C(=O)O)c(=O)c2cc(F)c(N3CCNC(C)C3)c(F)c21 (stereo not given)	104% (inactive)	118% (inactive)
CN1CCN2c3ccccc3Cc3ccccc3C2C1 (stereo not given)	119% (inactive)	120% (inactive)
CCN(CC)CCOC(=O)c1ccc(N)cc1	105% (inactive)	106% (inactive)
NC(=O)c1ncn([C@@H]2O[C@H](CO)[C@@H](O)[C@H]2O)n1	120% (inactive)	96.8% (inactive)
CC(=O)Oc1ccccc1C(=O)O	109% (inactive)	118% (inactive)
Cn1c(=O)c2c(ncn2C)n(C)c1=O	119% (inactive)	113% (inactive)
NCCS(=O)(=O)O	123% (inactive)	97.8% (inactive)
Cc1ccc(S(=O)(=O)NC(=O)NN2CCCCCC2)cc1	117% (inactive)	91.6% (inactive)
Cc1ccc(/C(=C\CN2CCCC2)c2ccccn2)cc1	103% (inactive)	121% (inactive)
O=C(CCCN1CC=C(n2c(=O)[nH]c3ccccc32)CC1)c1ccc(F)cc1	111% (inactive)	98.7% (inactive)
COCCOC(=O)C1=C(C)NC(C)=C(C(=O)OC(C)C)C1c1cccc([N+](=O)[O-])c1 (stereo not given)	118% (inactive)	111% (inactive)

Compound	activity remaining [1]	remaining activity [2]
CN1C[C@H](C(=O)N[C@]2(C)O[C@@]3(O)[C@@H]4CCCN4C(=O)[C@H](Cc4ccccc4)N3C2=O)C[C@@H]2c3cccc4[nH]cc(c34)C[C@H]21	118% (inactive)	105% (inactive)
O=c1c(O)c(-c2ccc(O)c(O)c2)oc2cc(O)cc(O)c12	99.3% (inactive)	122% (inactive)
CC(=O)N[C@@H](CS)C(=O)O	110% (inactive)	108% (inactive)
Cc1cnc(NC(=O)C2=C(O)c3ccccc3S(=O)(=O)N2C)s1	118% (inactive)	120% (inactive)
CN(C)CCCN1c2ccccc2CCc2ccccc21	107% (inactive)	90.4% (inactive)
NC(=O)CC[C@H](N)C(=O)O	109% (inactive)	110% (inactive)
Nc1c2c(nc3ccccc13)CCCC2O (stereo not given)	105% (inactive)	101% (inactive)
NCCS	117% (inactive)	110% (inactive)
CN(C)C(=O)Oc1cccc([N+](C)(C)C)c1	87.4% (inactive)	120% (inactive)
CCCN(CCC)C(=O)C(CCC(=O)O)NC(=O)c1ccccc1 (stereo not given)	115% (inactive)	99.4% (inactive)
NCCCNCCSP(=O)(O)O	113% (inactive)	108% (inactive)
CC(C)NNC(=O)c1ccncc1	93.2% (inactive)	128% (inactive)
CCN(CC)CCNC(=O)c1ccc(NC(C)=O)cc1	92.5% (inactive)	109% (inactive)
CCCNC(C)C(=O)Nc1ccccc1C (stereo not given)	82% (inactive)	96.4% (inactive)
Cc1cn([C@H]2C[C@H](N=[N+]=[N-])[C@@H](CO)O2)c(=O)[nH]c1=O	114% (inactive)	117% (inactive)
Cc1ccc(C(=O)Nc2ccc(S(=O)(=O)O)c3cc(S(=O)(=O)O)cc(S(=O)(=O)O)c23)cc1NC(=O)c1cccc(NC(=O)Nc2cccc(C(=O)Nc3cc(C(=O)Nc4ccc(S(=O)(=O)O)c5cc(S(=O)(=O)O)cc(S(=O)(=O)O)c45)ccc3C)c2)c1	69% (active)	34.4% (active)
NCCCCN	91.8% (inactive)	94.5% (inactive)
CCN(Cc1ccncc1)C(=O)C(CO)c1ccccc1 (stereo not given)	98.9% (inactive)	98.9% (inactive)
NS(=O)(=O)c1cc2c(cc1Cl)NC=NS2(=O)=O	113% (inactive)	123% (inactive)
Oc1cc(O)c2c(c1)O[C@H](c1ccc(O)c(O)c1)[C@@H](O)C2	93% (inactive)	106% (inactive)
CC(C)(Oc1ccc(C2CC2(Cl)Cl)cc1)C(=O)O (stereo not given)	116% (inactive)	114% (inactive)
CC(C)[N+](C)(CCOC(=O)C1c2ccccc2Oc2ccccc21)C(C)C	105% (inactive)	92.2% (inactive)
Cc1scc2c1N(C(=O)CN1CCN(C)CC1)c1ccccc1NC2=O	117% (inactive)	105% (inactive)
CCCCS(=N)(=O)CCC(N)C(=O)O (stereo not given)	102% (inactive)	84.7% (inactive)
